# mHTT CaM bind – mHTT-calmodulin interaction abrogation. P42858. AlphaScreen His-mHTT/GST-CaM binding, luminescence. inhibition, % at 15 µM. 3.6% of 190,000 active;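 note: 0% = both proteins with DMSO and 100% = one protein alone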
# Pf apPOL inh – Pf-apPOL DNA polymerase inhibition; 0.25% of 210,000 active; Recombinant Pf-apPOL, molecular beacon fluorescence, 1.5 h; inhibition, % at 10 µM
# The depositor's hits bear a star; . = not tested or not shown; ! = not active in a repeat. In the library only some 3.6% were active in any assay of this set; here they are far more common. Cut-off read from the data, not from the text of the source: active = inhibition above about 50%; inactive = the rest.
SMILES,mHTT CaM bind,Pf apPOL inh
Cc1ccc(C(=O)N2CCC(CCNS(=O)(=O)c3cccc(C#N)c3)CC2)cc1,50.4*,-3.7
Cc1ccc(S(=O)(=O)NCc2ccco2)cc1[N+](=O)[O-],-2.9,6.0
COc1ccc(/C=C/C(=O)Nc2ccc3nc(N4CCN(C)CC4)cc(C)c3c2)cc1OC,51.0*,-2.4
O=c1[nH]c(-c2ccc3c(c2)OCO3)cn1-c1ccccc1,7.0,0.0
COc1cc(OC)cc(C(=O)N2CCC3(CC2)NC(=O)c2ccc(Cl)cc2N3)c1,13.8,-3.8
O=C(O)COc1ccccc1O,94.2*!,-1.1
CCn1ccc2oc(C)c(C(=O)N3CCN(c4ccc(Cl)cc4)CC3)c2c1=O,36.7,-4.6
CN1CCc2cc(C(CNC(=O)Cc3cccc4ccccc34)N3CCOCC3)ccc21 (stereo not drawn),60.9*,-37.9
CCC[C@H]1[C@@H](OC(=O)Oc2ccc([N+](=O)[O-])cc2)CC[C@@]23CCCN2C(=O)CCC[C@@H]13,58.4*,0.1
CC1(C)Cc2c(sc3nc(SCC(=O)O)n(-c4ccccc4)c(=O)c23)CO1,-1.2,3.0
CCOc1ccccc1C1CC(c2ccc(Cl)c(Cl)c2)Nc2nc(N)nn21 (stereo not drawn),100.0*,-2.8
O=C1NN(c2ccc(Br)cc2)C(=O)/C1=C/c1cc([N+](=O)[O-])c(Cl)cc1Cl,95.0*,-3.2
N#Cc1ccc(C(=O)N2CCC(c3ccn4ncc(C(=O)N5CCCC5)c4c3)CC2)cc1,12.1,5.0
CC1=NN(C(=O)COc2ccc(Cl)c(C)c2)C(O)(C(F)(F)F)C1 (stereo not drawn),20.0,-9.1
O=C(/C=C/c1ccc(-c2ccc([N+](=O)[O-])cc2)o1)c1ccco1,12.8,7.8
Nc1nc2n(n1)C(c1ccc(Cl)cc1)CC(c1ccccc1)N2 (stereo not drawn),7.6,-7.3
Cc1ccc(-c2csc(Nc3ccccn3)n2)c(C)c1,3.3,-0.6
CCc1ccc(C2CC(c3cccc(OC)c3)n3nnnc3N2)cc1 (stereo not drawn),4.0,-8.5
O=C1NC(=Nc2cccc(Cl)c2Cl)S/C1=C\c1ccc(O)c(O)c1,83.0*,-1.8
Clc1ccc(-c2csc(Nc3ccccc3)n2)s1,.,-2.2
O=C(C1CC(c2c(F)cccc2Cl)=NO1)N1CCOCC1 (stereo not drawn),-6.1,-1.9
CC(C)Oc1ccc(CN2CCc3nc(Nc4ccc5c(c4)OCO5)ncc3C2)cc1,80.0*,1.6
CC(=O)N(Cc1ccc2c(c1)OCO2)Cc1cc(-c2ccc(C)cc2C)on1,61.2*,-3.2
O=C(O)c1cncc(-c2ccccc2)c1,.,79.9*
CC(Cl)C(=O)Nc1c(Cc2ccccc2)nc2ccccn12 (stereo not drawn),44.0,71.6*
SMILES,mHTT CaM bind,Pf apPOL inh
COc1ccc(C(=O)N2CCC3(CC2)Nc2cccnc2NC3=NC2CCCC2)c(OC)c1,15.7,-0.4
C#CCOCC(O)CN1CCN(C(c2ccccc2)c2ccccc2)CC1 (stereo not drawn),-5.0,-11.0
O=C(CN1C(=O)C(c2ccccc2)=NC12CCCCC2)Nc1ccc(F)cc1,36.7,-6.2
O=C(CSc1cccs1)Nc1nccs1,-1.4,.
COc1cc(SC)ccc1C(=O)Nc1ccc(F)cc1F,-7.6,-2.1
Cc1cccc(CC(=O)N2CCc3c(nc4cc(-c5ccccc5)[nH]n4c3=O)C2)c1,74.4*,-6.5
Cc1cc(NS(=O)(=O)c2cccs2)n[nH]1,.,-4.6
O=C(Nc1ccc(O)c2c(=O)cc(-c3ccccc3Cl)oc12)c1ccc(Br)cc1,21.0,-4.1
COc1ccc(OC)c(NC(=O)Cn2nc3c(cc2=O)CC(C)CC3)c1 (stereo not drawn),12.1,-0.5
CCSc1nnc(NC(=O)c2cnccn2)s1,4.0,-7.5
Cc1ccccc1C1SCC(=O)N1C(C)C(=O)N(C)C (stereo not drawn),-1.5,0.5
COc1ccc2nc(Nc3nc(O)c(C)c(=O)[nH]3)nc(C)c2c1,-2.0,-11.3
CC(=O)c1cccc(NC(=O)c2csc3c2CCCC3)c1,3.4,-3.0
Cc1ccnc(NC(c2ccsc2)c2ccc3cccnc3c2O)c1 (stereo not drawn),99.5*,-1.1
COc1ccccc1NC(=O)c1ccc(C)c(S(=O)(=O)N2CCOCC2)c1,13.0,-2.6
COc1ccc(C2C(C(=O)Nc3ccc4c(c3)OCO4)CC(=O)N2c2ccc(OC)cc2)cc1 (stereo not drawn),12.0,-8.0
C=CCn1c(-c2ccc(OC)c(OC)c2)csc1=Nc1ccccn1,34.0,-2.9
CC(C)NC(=O)c1nn(C)c2c1COc1ccccc1-2,-0.2,-4.0
COc1ccccc1N1C(=O)C=C(c2ccc(Cl)cc2)C1=O,20.0,0.1
CN(C)c1ccc(NC(=O)c2ccc(N(C)C)cc2)cc1,72.2*,-2.7

# Screening results deposited in PubChem by University of Kansas High Throughput Screening Laboratory.
